A selection: hits, their analogues and other compounds. The true share with any hit is near 11%.
JMJD2A Tudor: inhibitors of human JMJD2A Tudor domain; O75164; Potency, µM (titrated, usually from 114 µM), for inactives: at the top dose activity change, negative = inhibition, hits mostly inhibitors; AlphaScreen JMJD2A-Tudor / H3K4me3 peptide binding; 390,000 compounds, 4.4% hits; also: % is scaled to controls: 0 for no effect and ±100 for the full control effect; nearly all actives have a fitted effect of over 50% in size
L3MBTL1 inh: inhibitors of human L3MBTL1 | Q9Y468 | AlphaScreen L3MBTL1–H3K9me1 peptide binding | Potency, µM (highest dose often 57.1 µM), for inactives: top-dose activity, negative = inhibition, usual class: inhibitors | 230,000 compounds, 0.66% hits; also: % is scaled to controls: 0 for no effect and ±100 for the full control effect; nearly all actives have a fitted effect of over 60% in size
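L3MBTL1 50 nM + b-AHA-H3(1-15)K9me1 75 nM, 30 min RT; compound added, 30 min RT; streptavidin donor/Ni-chelate acceptor beads 10 ug/mL each final, 30 min RT dark; AlphaScreen read.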
G9a inh: G9a (human) methyltransferase inhibition. Q96KQ7. G9a H3K9 monomethylation, AlphaScreen, 2 h. Potency, µM (highest dose often 102 µM), inactives show top-dose activity, negative = inhibition, most hits filed as inhibitors. 350,000 compounds, 8.8% hits. AID 504332; also: % is scaled to controls: 0 for no effect and ±100 for the full control effect; nearly all actives have a fitted effect of over 75% in size
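G9a (20 nM) preincubated 15 min RT with compounds, then 500 nM biotinylated H3K9 peptide and 20 uM SAM added; 2 h RT reaction. Monomethyl-H3K9 product detected by AlphaScreen with anti-H3K9me1 antibody, streptavidin donor and anti-rabbit IgG acceptor beads.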
HP1b binding inh: HP1-beta chromodomain-methylated histone interaction inhibition. AID 540317. AlphaScreen HP1-beta / biotin-H3K9me3 peptide binding. Potency, µM (titrated, usually from 114 µM), for inactives: at the highest dose activity change, negative = inhibition, hits mostly inhibitors. 390,000 compounds, 0.56% hits; also: nearly all actives have a fitted effect of over 70% in size
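Compound inhibition of the preformed complex between 50 nM HP1-beta and 50 nM biotinylated H3K9me3 peptide was read by AlphaScreen. Buffer was PBS pH 7.4 with 0.01% Tween-20. Incubations ran 30 min at room temperature, with 10 ug/mL donor/acceptor beads.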
BAZ2B block: BAZ2B (human) inhibition; Q9UIF8; AlphaScreen BAZ2B-H3K14Ac peptide displacement; Potency, µM (titrated, usually from 114 µM), for inactives: at the top dose activity change, negative = inhibition, most hits filed as inhibitors; 360,000 compounds, 4.4% hits; AID 504333; also: % is scaled to controls: 0 for no effect and ±100 for the full control effect; nearly all actives have a fitted effect of over 60% in size
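Complex of BAZ2B and biotin-H3K14Ac (50 nM apiece) forms over 30 min at RT, then faces library compounds up to 110 uM for another 30 min; AlphaScreen beads added, 20 min dark incubation, luminescence read.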
* marks the source's active call; other numbers are inactive results; ? = inconclusive; . = no result shown; [ ] = remark or other dose. Calls follow the shape of the dose curve; as a rule, active = well fitted inhibition curve with a large enough effect; inconclusive = small, poorly fitted or top-dose-only effect; inactive = no such curve, though single readings can be large or run the other way. Potency is read from the fitted curve at half-maximal effect.

SMILES	JMJD2A Tudor	L3MBTL1 inh	G9a inh	HP1b binding inh	BAZ2B block
O=[N+]([O-])c1cc([N+](=O)[O-])c(Oc2cccc(Cl)c2Cl)cc1NN1CCCCC1	?	-6%	?	-18%	?
CCN1CCN(C(=O)Cn2cnc3sc(C)c(S(=O)(=O)N4CCN(c5ncccn5)CC4)c3c2=O)CC1	-15%	.	-8%	27%	-1%
CCOCc1cc(CN2CCN(c3cccc(C(F)(F)F)c3)CC2)c(O)c2ncccc12	56µM*	.	-16%[59 µM]	21%	28µM*
C#CCOCCOCCOCCNc1nc(N2CCN(C(=O)[C@H](CCC(=O)O)n3cc(C(N)CO)nn3)CC2)nc(N2CCN(C(=O)[C@H](CCC(=O)O)n3cc(C(N)[C@H](C)CC)nn3)CC2)n1 (stereo partly specified)	35µM*	-17%	-128%[59 µM]	33%	35µM*
Cc1cccc(NNC(=O)C2CCC2)c1	3%	4%	32µM*	60%	1%
Cc1ccc(-c2ccc(=O)[nH]n2)cc1	-6%	12%	14%[59 µM]	30%	3%
S=c1[nH]nc(C2CC2c2ccc(Cl)cc2)n1-c1ccc(Cl)cc1 (stereo unspecified)	?	-12%	?	-21%	?
COc1cc(CNC2CCCCCCC2)cc(Cl)c1OC	-3%	1%	1%	19%	12%
COCCOc1ccc(C(F)(F)F)cc1Nc1nc2ccccc2o1	28µM*	.	?	30%	13%
CCOc1ccc(C(C)=O)cc1Cn1c(=O)oc2ccccc21	-11%	.	11%	33%	7%
CCCCc1cc(=O)oc2c(C)c(OCC(=O)NCC3CCC(C(=O)O)CC3)ccc12 (stereo unspecified)	-14%	1%	79µM*	17%	-15%[57.1 µM]
CC(=O)c1cccc(OC(=O)c2ccc3c(=O)n4c(nc3c2)CCC4)c1	-14%	-5%	7.1µM*	19%	-38%
CCOC(=O)c1c(-c2ccccc2)oc2ccc(NS(=O)(=O)c3ccc(C)cc3)cc12	-16%	.	-42%[59 µM]	30%	-4%
Cc1cc(C)c2c(N)c(C(=O)NC3CCCC3)sc2n1	-8%	39%	35µM*	44%	-2%
Cc1ccc(C(=O)NNC(=S)NC(=O)c2ccc(Cl)cc2)cc1	-27%	1%	40µM*	2%	5%
Cc1ccc(OCC(=O)NNC(=O)c2cccnc2)cc1	-7%	3%	79µM*	22%	1%
O=C(O)c1ccccc1/C=N/N1CCN(C2c3ccccc3-c3ccccc32)CC1	-29%	-17%	40µM*	5%	-37%
O=C(O)c1ccc(N/N=C/c2ccc(-c3ccccc3)cc2)cc1	-33%	.	45µM*	-13%	.
COCCCNCCCCOc1c(Cl)cc(C)cc1Br	2.5µM*	-4%	.	?	22µM*
Clc1cccc(CN2CCN(c3ncccn3)CC2)c1Cl	20µM*	5%	.	?	?
COc1ccc(C(=O)/C=C/c2ccc(O)cc2)c(O)c1CC=C(C)C	45µM*	-14%	?	?	?
CC(C)Sc1nc2c(c(=O)[nH]c(=O)n2C)n1Cc1ccccc1	-5%	1%	12%	32%	6%
S=C(NCc1ccc2c(c1)OCO2)NC1CC1	-16%[57.1 µM]	-3%[11.4 µM]	-24%	34%	-17%
COc1cc(C)c(N)cc1C(C)C	?	-8%	?	?	?
CC(C)(C)OC(=O)n1c2ccsc2c2cnn(Cc3ccccc3F)c(=O)c21	-18%	.	.	.	.
SMILES	JMJD2A Tudor	L3MBTL1 inh	G9a inh	HP1b binding inh	BAZ2B block
Nc1nonc1-n1nnc(C(=O)N/N=C\c2cccc(Cl)c2)c1CN1CCOCC1	-12%	.	40µM*	22%	-1%
O=C(NC1CCN(Cc2cccc([N+](=O)[O-])c2)CC1)c1ccccc1	-9%	.	?	24%	-18%
COc1ccnc(CSC(N)=Nc2ccc(F)cc2)c1	22µM*	-3%	7.1µM*	-11%	50µM*
CC(=O)Nc1ccc(NC(=O)C(C)OC(=O)c2cccc(S(=O)(=O)N3CCCCCC3)c2)cc1 (stereo unspecified)	-2%	0%	-10%	17%	-36%
CCn1c(-c2cccc(Br)c2)n[nH]c1=S	7.9µM*	-1%	?	0%	16%
O=C(CSc1nnc(Cn2c(=O)sc3ccccc32)n1-c1ccccc1)N1CCOCC1	5%	-4%	45µM*	42%	9%
O=C(NCCN1CCOCC1)C1CCN(S(=O)(=O)N2CCCCC2)CC1	-5%	-1%	-20%	29%	-3%
COc1ccc(CCNCc2c(C(=O)O)c(C)n(Cc3c(F)cccc3Cl)c2C)cc1OC	-25%	.	-32%[59 µM]	0%	?
COc1ccc(NS(=O)(=O)c2ccc(NC(=S)NC(=O)c3cccnc3)cc2)nn1	0%[11.4 µM]	24%	28µM*	-10%	-30%
Cc1cc(-c2ccc(S(=O)(=O)Nc3ccccc3F)s2)on1	-11%	.	0%[59 µM]	63%	7%
CCOc1ccc(-c2ccc(NS(=O)(=O)c3cc(C)c(C)cc3C)cc2)nn1	-25%	.	-28%[59 µM]	11%[57 µM]	-14%
COc1cc(C(C)=O)ccc1OCC(O)CN1CCN(c2ccccn2)CC1 (stereo unspecified)	-23%	-4%	20%[59 µM]	25%	-6%
Cc1ccc(C(=O)Nc2ccc3c(c2)ncn3C)cc1	0%	.	6%[12.7 µM]	38%	8%
COc1ccc(-n2cc(C(=O)N(CCN(C)C)Cc3ccccc3)c3ccccc3c2=O)cc1	?	.	-41%[59 µM]	29%	-33%
O=C(N/C(=C\c1ccco1)C(=O)N1CCCC1CO)c1ccccc1 (stereo unspecified)	-20%	.	16µM*	12%	-6%
CC(=O)c1cccc(NC(=O)CN2C(=S)NC(C)(C)CC2C)c1 (stereo unspecified)	12%	17%	32µM*	6%	-18%
O=C(COc1ccc(S(=O)(=O)NCc2ccccc2)cc1Cl)NCc1ccccn1	-13%	.	45µM*	-4%	-38%
CC(C)c1ccc(Cc2cn3cc(-c4cc5ccccc5oc4=O)nc3s2)cc1	-7%	.	10%[59 µM]	37%	2%
COc1ccc(C)cc1NC(=O)c1c2c(nc3ccccc13)C(=O)N(C1CCCCC1)C2	-34%	.	-2%[59 µM]	3%	?
Cc1cc(C)cc(N2CC(C(=O)OCC(=O)Nc3cc(C)on3)CC2=O)c1 (stereo unspecified)	-3%	.	50µM*	12%	-9%
CCCn1nnc(NC(=O)c2ccc3c(c2)OCO3)n1	-1%	10%	9%	18%	2%
O=S(=O)(c1ccc2c(c1)OCCO2)N1CCN(S(=O)(=O)c2ccccc2OC(F)(F)F)CC1	-11%	.	.	.	.
CN(C)c1ccc(NC(=O)CSC2=Nc3ccccc3C3=NC(CC(=O)NCc4ccccc4)C(=O)N23)cc1 (stereo unspecified)	?	.	1.6µM*	10%	-36%
CCCCOc1ccc(C2C(C(=O)c3cccs3)=C(O)C(=O)N2CCN2CCOCC2)cc1 (stereo unspecified)	-17%	4%	.	27%	-7%
Cc1ccccc1N=Cc1cccc(O)c1O	40µM*	2.5µM*	7.9µM*	?	40µM*
COc1cc(C2Nc3ccccc3C(=O)N2c2ccccc2OC)ccc1O (stereo unspecified)	-26%	.	-54%[2.33 µM]	7%	?
Cc1cc(Cl)ccc1OCCSc1nnc(-c2cccs2)o1	107%	.	52%[59 µM]	147%	215%

Source: PubChem (National Center for Advancing Translational Sciences (NCATS))
